Compounds without any hit were thinned out: in the full panel of roughly 79,000, 15% have a hit. Calls of active or inactive are those of the source. Cut-off read from the data, not from the text of the source: active = growth inhibition above about 70%; inactive = the rest.
What was measured:
[1] = NCI Yeast Anticancer Drug Screen. Data for the wt1 strain (AID 149);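 note: 0% = growth of vehicle-treated wt1 cultures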; conditions: S. cerevisiae wt1 strain (SPY 50644) growth inhibition, hits give high values
Method in brief: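 Using yeast strain wt1, compound-induced growth inhibition was determined against vehicle-treated cultures.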

[2] = NCI Yeast Anticancer Drug Screen. Data for the rad50EPP+ strain (AID 151);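 note: 0% = growth of vehicle-treated control cultures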; conditions: S. cerevisiae rad50 mutant strain, hits give high values
Method in brief: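 Genetically defined yeast (rad50EPP+, DNA damage repair alteration) is grown with compound, and inhibition of growth is expressed relative to vehicle-treated controls.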

[3] = NCI Yeast Anticancer Drug Screen. Data for the mgt1 strain (AID 153); conditions: S. cerevisiae mgt1 mutant growth inhibition, hits give high values
Method in brief: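 In the mgt1 strain, test compounds were added and growth inhibition was determined relative to vehicle-treated controls.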

[4] = NCI Yeast Anticancer Drug Screen. Data for the rad50 strain (AID 155);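 note: 0% = growth of vehicle-only cultures of the same strain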; conditions: S. cerevisiae rad50 strain growth inhibition, hits give high values
Method in brief: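 Relative growth inhibition (compound vs vehicle) was measured in yeast with a defined repair-gene alteration.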

[5] = NCI Yeast Anticancer Drug Screen. Data for the mec2-1 strain (AID 157); conditions: S. cerevisiae mec2-1 strain, hits give high values
Method in brief: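 Each compound was tested on mec2-1 yeast, a strain altered in DNA damage repair or cell cycle control. Growth inhibition is reported relative to vehicle.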

[6] = NCI Yeast Anticancer Drug Screen. Data for the rad14 strain (AID 159);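 note: 0% = growth of vehicle-treated control cultures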; conditions: S. cerevisiae rad14 strain growth inhibition, hits give high values
Method in brief: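 Screen for anticancer potential: a yeast strain altered in DNA damage repair is grown with compound, and reduced growth is quantified against vehicle controls.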

[7] = NCI Yeast Anticancer Drug Screen. Data for the sgs1 mgt1 strain (AID 161);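 note: 0% = growth of cultures given vehicle only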; conditions: S. cerevisiae sgs1 mgt1 strain, hits give high values
Method in brief: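 Test agents were incubated with a DNA-repair-mutant yeast strain. Growth was then read and compared against vehicle-treated controls.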

[8] = NCI Yeast Anticancer Drug Screen. Data for the CLN2oe strain (AID 163);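 note: 0% = growth of vehicle-only control cultures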; conditions: S. cerevisiae CLN2oe strain, hits give high values
Method in brief: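 First, the altered yeast strain was treated with each compound; second, its growth was measured; finally, inhibition was derived by comparison with vehicle controls.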

[9] = NCI Yeast Anticancer Drug Screen. Data for the cln2 rad14 strain (AID 165);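 note: 0% = growth equal to vehicle treated cultures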; conditions: S. cerevisiae cln2 rad14 strain, hits give high values
Method in brief: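 Test compounds were added to cln2 rad14 yeast cultures; inhibition of growth was then determined by comparison with vehicle treatment.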

[10] = NCI Yeast Anticancer Drug Screen. Data for the bub3 strain (AID 167); conditions: S. cerevisiae bub3 mutant strain, hits give high values
Method in brief: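 Screening used yeast with an engineered genetic alteration affecting cell cycle control. Compound-exposed cultures were compared with vehicle cultures, and reduced growth was taken as inhibition.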

[11] = NCI Yeast Anticancer Drug Screen. Data for the wt2 strain (AID 169);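 note: 0% = growth of vehicle-treated yeast cultures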; conditions: S. cerevisiae wt2 strain growth inhibition, hits give high values
Method in brief: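 The panel's yeast strains carry defined changes in DNA repair or cell cycle genes. Each strain is grown with compound, and growth loss is scored relative to vehicle.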

[12] = NCI Yeast Anticancer Drug Screen. Data for the mlh1 strain (AID 171);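 note: 0% = growth of vehicle-treated control cultures of the same strain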; conditions: S. cerevisiae mlh1 strain growth inhibition, hits give high values
Method in brief: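 Inhibition values reflect reduced yeast growth in the presence of compound, referenced to vehicle controls, using a strain chosen for its alteration in DNA repair or cell cycle control.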

[13] = NCI Yeast Anticancer Drug Screen. Data for the sgs1 strain (AID 173);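 note: 0% = growth of vehicle-only control cultures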; conditions: S. cerevisiae sgs1 mutant, hits give high values
Method in brief: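 Vehicle-treated cultures served as reference for growth inhibition of a yeast strain altered in DNA damage repair or cell cycle control after compound exposure.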

[14] = NCI Yeast Anticancer Drug Screen. Data for the mlh1 rad18 strain (AID 175); conditions: S. cerevisiae mlh1 rad18 strain growth inhibition, hits give high values
Method in brief: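 Inhibition values reflect reduced growth of mutant yeast versus vehicle-treated controls following compound exposure; the mutations affect DNA damage repair.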

[15] = NCI Yeast Anticancer Drug Screen. Data for the rad18 strain (AID 177); conditions: S. cerevisiae rad18 mutant growth inhibition, hits give high values
Method in brief: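 Steps: expose repair-mutant yeast to compound; measure growth; express as inhibition relative to vehicle control.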

[16] = NCI Yeast Anticancer Drug Screen. Data for the rad52 strain (AID 147);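 note: 0% = growth of vehicle-treated control cultures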; conditions: S. cerevisiae rad52 mutant growth inhibition, hits give high values
Method in brief: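 Inhibition of yeast growth, referenced to vehicle controls, was the measured output for a strain with defective DNA damage repair.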

[17] = at 5.0 µM (retest, dose inferred, filed as 0.5)
[18] = at 50.0 µM (retest, dose inferred, filed as 5.0)

Measured: growth inhibition

C=C[C@H]1CN2CC[C@H]1C[C@@H]2[C@@H](O)c1ccnc2ccccc12
inactive: [1]; at 1.2 µM -1% | [1]; at 3.7 µM -2% | [1]; at 11.0 µM -4% | [1]; at 33.0 µM -2% | [1]; at 100.0 µM -2% | [2]; at 1.2 µM -1% | [2]; at 3.7 µM 0% | [2]; at 11.0 µM -2% | [2]; at 33.0 µM -3% | [2]; at 100.0 µM -3% | [3]; at 1.2 µM 2% | [3]; at 3.7 µM 1% | [3]; at 11.0 µM 3% | [3]; at 33.0 µM 0% | [3]; at 100.0 µM 4% | [4]; at 1.2 µM 2% | [4]; at 3.7 µM 10% | [4]; [17] 2% | [4]; at 11.0 µM 3% | [4]; at 33.0 µM 2% | [4]; [18] 13% | [4]; at 50.0 µM -1.45% | [4]; at 100.0 µM -2% | [5]; at 1.2 µM -1% | [5]; at 3.7 µM 3% | [5]; [17] 8% | [5]; at 11.0 µM 4% | [5]; at 33.0 µM 2% | [5]; [18] 7% | [5]; at 50.0 µM -40.6% | [5]; at 100.0 µM -5% | [6]; at 1.2 µM -3% | [6]; at 3.7 µM -9% | [6]; at 11.0 µM -2% | [6]; at 33.0 µM 0% | [6]; at 100.0 µM 1% | [7]; [17] -10% | [7]; [18] -1% | [7]; at 50.0 µM -11.9% | [8]; at 1.2 µM 1% | [8]; at 3.7 µM 2% | [8]; at 11.0 µM 3% | [8]; at 33.0 µM 5% | [8]; at 100.0 µM 2% | [9]; [17] 44% | [9]; [18] 14% | [9]; at 50.0 µM 8.55% | [10]; at 1.2 µM 3% | [10]; at 3.7 µM -6% | [10]; [17] -8% | [10]; at 11.0 µM 1% | [10]; at 33.0 µM 1% | [10]; [18] -1% | [10]; at 50.0 µM -7.5% | [10]; at 100.0 µM 1% | [11]; at 1.2 µM 0% | [11]; at 3.7 µM 1% | [11]; at 11.0 µM 0% | [11]; at 33.0 µM -2% | [11]; at 100.0 µM 1% | [12]; at 1.2 µM -2% | [12]; at 3.7 µM 1% | [12]; at 11.0 µM -6% | [12]; at 33.0 µM -7% | [12]; at 100.0 µM 9% | [13]; at 1.2 µM -3% | [13]; at 3.7 µM -5% | [13]; at 11.0 µM -6% | [13]; at 33.0 µM -7% | [13]; at 100.0 µM -6% | [14]; [17] 2% | [14]; [18] 8% | [14]; at 50.0 µM 7.65% | [15]; at 1.2 µM -2% | [15]; at 3.7 µM -2% | [15]; at 11.0 µM -9% | [15]; at 33.0 µM -17% | [15]; at 100.0 µM -28%

O=[N+]([O-])c1ccc(N2CCC(CCCC3CCN(c4ccc([N+](=O)[O-])cc4[N+](=O)[O-])CC3)CC2)c([N+](=O)[O-])c1
inactive: [16]; at 1.2 µM -24% | [16]; at 3.7 µM -17% | [16]; at 11.0 µM -7% | [16]; at 33.0 µM 0% | [16]; at 100.0 µM 20% | [2]; at 1.2 µM -6% | [2]; at 3.7 µM -14% | [2]; at 11.0 µM -17% | [2]; at 33.0 µM -4% | [2]; at 100.0 µM 18% | [3]; at 1.2 µM -18% | [3]; at 3.7 µM -4% | [3]; at 11.0 µM 0% | [3]; at 33.0 µM 10% | [4]; at 1.2 µM 7% | [4]; at 3.7 µM 1% | [4]; at 11.0 µM 4% | [4]; at 33.0 µM 12% | [4]; at 100.0 µM 31% | [5]; at 1.2 µM -35% | [5]; at 3.7 µM -27% | [5]; at 11.0 µM -22% | [5]; at 33.0 µM -20% | [5]; at 50.0 µM 48.5% | [5]; at 100.0 µM -8% | [6]; at 1.2 µM -32% | [6]; at 3.7 µM -27% | [6]; at 11.0 µM -13% | [6]; at 33.0 µM -16% | [6]; at 100.0 µM 19% | [7]; [17] -41% | [7]; [18] 51% | [8]; at 1.2 µM -8% | [8]; at 3.7 µM -3% | [8]; at 11.0 µM 3% | [8]; at 33.0 µM -19% | [8]; at 100.0 µM 7% | [9]; [17] 10% | [9]; [18] 50% | [9]; at 50.0 µM 46.2% | [10]; at 1.2 µM -17% | [10]; at 3.7 µM -24% | [10]; [17] 6% | [10]; at 11.0 µM -32% | [10]; at 33.0 µM -6% | [10]; [18] 47% | [10]; at 100.0 µM -4% | [11]; at 1.2 µM -15% | [11]; at 3.7 µM -21% | [11]; at 11.0 µM -9% | [11]; at 33.0 µM 8% | [11]; at 100.0 µM 39% | [12]; at 1.2 µM -19% | [12]; at 3.7 µM -25% | [12]; at 11.0 µM -21% | [12]; at 33.0 µM -24% | [12]; at 100.0 µM 32% | [14]; at 50.0 µM 68.3% | [15]; at 1.2 µM -24% | [15]; at 3.7 µM -25% | [15]; at 11.0 µM -14% | [15]; at 33.0 µM -5% | [15]; at 100.0 µM 4%
active: [3]; at 100.0 µM 77% | [4]; [17] 98% | [4]; [18] 99% | [4]; at 50.0 µM 75% | [5]; [17] 99% | [5]; [18] 99% | [7]; at 50.0 µM 87.5% | [10]; at 50.0 µM 84.3% | [14]; [17] 99% | [14]; [18] 99%

Source: PubChem BioAssay (NCI)
